Assay outcomes: PubChem, The Scripps Research Institute Molecular Screening Center
DAGLB inhibitor: blocks human DAGLB lipase activity; Q8NCG7; HEK293T DAGLB membrane lysate, EnzChek fluorogenic substrate; inhibition, % at 5.17 µM; 340,000 tested, 0.059% active; AID 504411; in the data active = inhibition above about 34%
pPAFAH FP inh: inhibitors of human plasma PAF acetylhydrolase (pPAFAH) | AID 463082 | inhibition, % at 3.39 µM | 330,000 tested, 1.5% active | recombinant pPAFAH, FP-rhodamine probe fluorescence polarization;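 active = inhibition above the mean inhibition across the screen plus 3 SD, cut at about 25% in these data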;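 note: inhibitors block binding of the rhodamine activity-based probe so polarization drops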
PAFAH1B2 inh: PAFAH1B2 (human) inhibition; AID 492953; 340,000 tested, 1.2% active; recombinant PAFAH1B2, FP-rhodamine activity probe, fluorescence polarization; P68402; inhibition, % at 3.39 µM;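 active = inhibition above the mean of all tested compounds plus 3 SD, cut at about 24% in these data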
Target sequence (P68402 whole entry, looked up): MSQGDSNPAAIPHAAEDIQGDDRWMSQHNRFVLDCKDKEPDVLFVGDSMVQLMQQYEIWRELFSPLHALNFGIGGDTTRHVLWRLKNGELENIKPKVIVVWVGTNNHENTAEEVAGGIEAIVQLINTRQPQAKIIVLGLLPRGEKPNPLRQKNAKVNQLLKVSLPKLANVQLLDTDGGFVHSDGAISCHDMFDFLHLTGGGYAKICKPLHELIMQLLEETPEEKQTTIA
PAFAH2 inh: inhibitors of human PAFAH2; Q99487; inhibition, % at 3.39 µM; 340,000 tested, 0.99% active; recombinant PAFAH2, FP-rhodamine activity probe, fluorescence polarization;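 active = inhibition above the mean over all tested compounds plus 3 SD, cut at about 30% in these data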;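 note: inhibitors block probe labeling of enzyme so polarization drops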
PAFAH1B3 FP inh: PAFAH1B3 (human) inhibition; Q15102; recombinant PAFAH1B3, FP-rhodamine probe, fluorescence polarization; inhibition, % at 3.39 µM; 340,000 tested, 0.28% active; AID 492972;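 active = inhibition above the screen-wide average of all tested compounds plus 3 SD, cut at about 25% in these data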
Target sequence (Q15102 whole entry, looked up): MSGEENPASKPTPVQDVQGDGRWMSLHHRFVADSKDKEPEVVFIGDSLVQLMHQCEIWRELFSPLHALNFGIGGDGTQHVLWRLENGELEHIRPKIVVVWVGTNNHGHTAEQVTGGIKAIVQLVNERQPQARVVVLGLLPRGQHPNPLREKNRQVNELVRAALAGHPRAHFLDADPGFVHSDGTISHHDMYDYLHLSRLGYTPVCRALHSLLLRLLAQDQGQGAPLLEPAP
HTRA1 inhibitor: HTRA1 (human) protease inhibition. Q92743. recombinant HTRA1, FP-rhodamine activity-based probe, fluorescence polarization. inhibition, % at 5.96 µM. 340,000 tested, 0.5% active. AID 504803; in the data active = inhibition above about 36%
Large screens that a line does not name were inactive. Shown are actives, neighbours in structure and some others; about 2.8% of the full set was active somewhere.

COc1cc2c(cc1OC)[C@@H](NC(=O)C(C)C)[C@H](OCc1ccccc1)C2	none
CCC(C)c1ccc(OCCn2cc(/C=N/NC(=O)CSc3nnc(C)s3)c3ccccc32)cc1 (stereo not drawn)	pPAFAH FP inh 26.1
COC(=O)c1sccc1NC(=O)Nc1ccccc1Cl	none (no result: pPAFAH FP inh)
Cc1ccc(S(=O)(=O)N2CCC(=O)N(C(COCc3ccc(Cl)cc3)C(C)C)CC2)cc1 (stereo not drawn)	none
COc1ccc(Cc2nnc(NC(=O)c3cc(OC)c(OC)c(OC)c3)s2)cc1	none
COc1ccc(C(C)(C)C)cc1NC(=O)COc1ccc(-c2nnco2)cc1	none
O=C1C=C(Nc2ccccc2C(=O)O)c2ccccc2C1=O	PAFAH2 inh 39.3, PAFAH1B3 FP inh 58.6
N#CCC(=O)Nc1ccc(C(=O)OCC(=O)NNC(=O)c2cccs2)cc1	none
Clc1ccc(SCCCCn2ccnc2)cc1	PAFAH1B2 inh 71.1
N#CC1=C(SCC(=O)NC23CC4CC(CC(C4)C2)C3)NC(=O)C(C#N)C12CCCCC2 (stereo not drawn)	PAFAH1B2 inh 37, PAFAH2 inh 33
Cc1nn(CC(=O)N(C)c2c(N)n(Cc3ccccc3)c(=O)[nH]c2=O)c(C)c1[N+](=O)[O-]	none
Cc1ccccc1NC(=O)CON=C(N)c1ccccc1	none
C/C(=N\Nc1ccc(C(=O)O)cc1)c1ccc2c(c1)Nc1ccccc1S2	pPAFAH FP inh 33.6, PAFAH1B3 FP inh 25.6
O=C1CSC(c2cccc([N+](=O)[O-])c2)N1C1CC2CCC1C2 (stereo not drawn)	PAFAH1B2 inh 24
O=c1c2c3c(sc2[nH]c(=S)n1Cc1ccco1)CCC3	pPAFAH FP inh 25
O=C(COC(=O)C12CC3CC(CC(Br)(C3)C1)C2)Nc1cccnc1Cl	PAFAH1B2 inh 31.6
Cc1ccc(S(=O)(=O)Oc2ccc(/C=N/NC(=O)c3nn(C)cc3Cl)cc2)cc1	none
CCC(C)(C)C(=O)Nc1ncc(S(=O)(=O)c2ccc([N+](=O)[O-])cc2)s1	none
COc1ccc2ccccc2c1/C=N/N1C(=O)CSC1=S	none
CN1C(=O)/C(=C\c2ccccc2OCc2ccccc2)SC1=S	none
CC(C(=O)Nc1ccccc1-c1ccccc1)N1CCN(S(=O)(=O)c2ccccc2)CC1 (stereo not drawn)	PAFAH1B2 inh 31
CS(=O)(=O)N1CCSC1c1ccc(Br)cc1 (stereo not drawn)	PAFAH1B2 inh 26
CCCCC(=O)NC(c1cccc([N+](=O)[O-])c1)c1ccc2cccnc2c1O (stereo not drawn)	none (no result: pPAFAH FP inh)
O=C(c1ccccc1Cl)N1CCSCC1	none
O=C1/C(=C2\C(=O)N(Cc3ccc(F)cc3)c3ccccc32)SC(=S)N1CCS(=O)(=O)O	none
CCNC(=O)C(=O)NCCc1ccc(Cl)cc1	PAFAH1B2 inh 25.2
c1coc(CSSCc2ccco2)c1	PAFAH2 inh 50, PAFAH1B3 FP inh 30
COCC(C)NC(=O)NC1(C(F)(F)F)Oc2ccc(Cl)cc2O1 (stereo not drawn)	PAFAH1B2 inh 24.9
O=C1CCC/C1=C/Nc1ccc(Cl)cc1	none
CNC(=O)c1cc(S(=O)(=O)Nc2ccc(C)cc2C)ccc1C	pPAFAH FP inh 30
O=C1/C(=C\c2ccco2)SC(=S)N1c1ccccc1	pPAFAH FP inh 29
CCOc1ccc(CN(C)CC(=O)Nc2cccc(S(=O)(=O)N(C)c3ccccc3)c2)cc1	pPAFAH FP inh 27.9
CCOc1ccc2nc(NC(=O)CSc3nc(-c4ccccc4)c(C#N)c(=O)[nH]3)sc2c1	PAFAH1B2 inh 82.5 (no result: pPAFAH FP inh)
CCOc1ccccc1C(=O)NCC(=O)NCC(C)(C)N1CCOCC1	none
CC(C)OC(=O)c1cccc(-c2ccc(C=O)o2)c1	none
O=C1OCCC1Sc1nc2ccccc2n1-c1ccccc1 (stereo not drawn)	none
Brc1ccc(CSc2nnc(-c3ccco3)o2)cc1	PAFAH1B2 inh 27
Cc1cc[n+](-c2[nH]c(=O)sc2/C=N/N=C(\[O-])CCn2c3ccccc3c3ccccc32)cc1	pPAFAH FP inh 32 (no result: DAGLB inhibitor, PAFAH1B2 inh, PAFAH2 inh, PAFAH1B3 FP inh, HTRA1 inhibitor)
CC(NC(=O)CN(C)Cc1nc2ccccc2c(=O)[nH]1)c1ccccc1 (stereo not drawn)	none
O=C(Cc1c(F)cccc1Cl)Nc1cccc(S(=O)(=O)NC2=NCCCCC2)c1	none
O=C1Cc2cc(S(=O)(=O)Nc3ccccc3Cl)cc3c2N1CCC3	none
Clc1ccc2c(c1)c1cc(Cl)ccc1n2CN1CCOCC1	pPAFAH FP inh 27
COC(=O)C(NC(=O)c1ccccc1Cl)(Nc1ncc(S(=O)(=O)c2ccc([N+](=O)[O-])cc2)s1)C(F)(F)F (stereo not drawn)	PAFAH1B2 inh 25.7
COc1cccc(CNC(=O)COC(=O)C23CC4CC(CC(Cl)(C4)C2)C3)c1	PAFAH1B2 inh 28.3
O=C(CCC(=O)OCc1ccc([N+](=O)[O-])cc1Cl)Nc1ccccc1	none
Cc1ccc(NC(=O)O/N=C/c2ccc(Br)cc2)cc1	PAFAH1B2 inh 58
O=C(CCC1CCCN(C(=O)c2ccc3c(c2)OCO3)C1)N1CCN(c2ccccn2)CC1 (stereo not drawn)	pPAFAH FP inh 27
COc1ccc(-c2csc(/C(C#N)=C\c3ccc(O)c([N+](=O)[O-])c3)n2)cc1OC	none
Cc1nc(N2CCOCC2)nc2c1CCC2	none
N/C(Cc1cccs1)=N\OC(=O)COc1ccc(Br)cc1	PAFAH1B2 inh 28.3
CCOC(=O)Cc1csc(NC(=O)CSc2nc(-c3ccccc3)c(C#N)c(=O)[nH]2)n1	PAFAH1B2 inh 65.1
COc1ccc2c(c1)O[C@H](c1ccc3c(c1)OCO3)[C@@H](O)C2=O	none
Cn1c(=O)oc2cc(S(=O)(=O)Nc3ccc(F)cc3)ccc21	pPAFAH FP inh 26
Cc1ccccc1CNC(=O)CCNS(=O)(=O)c1ccc(OC(F)(F)F)cc1	none
O=C(O)CN1C(=O)C2C3CC(C2C1=O)C1C(c2ccc(Cl)cc2)c2sc(=O)[nH]c2SC31 (stereo not drawn)	PAFAH1B2 inh 47.0
Cc1cc(=O)c2c([nH]1)c(C)cc1[nH]c(C)c(C)c12	none
Cc1ccc(C2=CC(c3ccc(C)cc3)n3ncnc3N2)cc1 (stereo not drawn)	none
Cc1c(NC(=O)C(C)OC(=O)c2sc3ccccc3c2Cl)c(=O)n(-c2ccccc2)n1C (stereo not drawn)	none
CC(C)C1Oc2ccccc2N(CC(=O)NC2CCCCC2)C1=O (stereo not drawn)	none
N#CC1=C(S)N(c2ccccc2)C(c2ccc(-c3cccc(Cl)c3)o2)NC1=O (stereo not drawn)	pPAFAH FP inh 28
Cc1ccc(CS(=O)(=O)CCC(=O)NCc2ccccc2Cl)cc1	pPAFAH FP inh 29
O=C(Nc1nccs1)c1ccc(N2CCOCC2)c([N+](=O)[O-])c1	none
O=C(CNC(=O)c1ccccc1)OC(C(=O)O)c1ccc(F)cc1 (stereo not drawn)	none (no result: pPAFAH FP inh, PAFAH1B2 inh, PAFAH2 inh, PAFAH1B3 FP inh)
CCc1ccc2oc(=O)cc(CN(C)Cc3ccccc3)c2c1	PAFAH1B2 inh 38
